Drawing on PubChem BioAssay AID547 (Emory University Molecular Libraries Screening Center, 2006), this text covers luminescence for 21 molecules.

Out of some 1,300 compounds screened, about 10 (0.8%) were called active. This excerpt belongs to a sample that is enriched for actives. Unmarked numbers belong to inactive results. The rule behind the calls is not given here.

The target in this assay is Chaperone protein DnaK (Escherichia coli (strain K12)) (UniProt P0A6Y8). As to the kind of experiment: E. coli DnaK chaperone inhibitors, primary screen, luminescence, E. coli K12 (AID 547).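 Note: tested at 10 µM.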 To be noted: DnaK chaperone assay, luminescence read-out; active compounds read low.
Consider `CCOC(=O)C1=C[C@]2(CC)CCCN3CCc4c(n1c1ccccc41)[C@@H]32`, for which the luminescence is 2.3e+06 cps.
For the molecule `CN(C)c1nc(N)c(C(=O)N=C(N)N)nc1Cl`, the luminescence is 2.5e+06 cps.
The value for `[N-]=[N+]=Nc1ccc(C(=O)CSC[C@H](NC(=O)CC[C@H](N)C(=O)O)C(=O)NCC(=O)O)cc1` was 1.6e+06 cps (active); that for `C[C@@H]1C(=O)NC2=Nc3cccc(Cl)c3CN21` was 2.4e+06 cps; that for `NCCc1cnc[nH]1` was 3.3e+06 cps.
For the molecule `Nc1nc(SCc2ccc([N+](=O)[O-])cc2)c2ncn([C@@H]3O[C@H](CO)[C@H](O)C3O)c2n1` (stereo partly specified), the luminescence was 2.7e+06 cps.
Take `O=C(O)c1cc2cc(F)ccc2[nH]1`: the luminescence is 2.1e+06 cps.
Turning to `CCSC(=N)N`, the luminescence is 2.4e+06 cps.
With `CC(=O)NCCc1ccc(O)c(O)c1`, the luminescence is 2.8e+06 cps.
Turning to `CC(=O)N[C@H](C(=O)O)C(C)(C)SN=O`, the luminescence is 2.5e+06 cps.
Take `Cn1c(=O)c2c(nc(/C=C/c3cccc(Cl)c3)n2C)n(C)c1=O`: the luminescence is 2.6e+06 cps.
Take `O=C(c1ccccc1)c1ccc2n1CCC2C(=O)O` (stereo unspecified): the luminescence was 2.9e+06 cps.
For the molecule `CC1(C)C(=O)N(CCN2CCC(C(=O)c3ccc(F)cc3)CC2)c2ccccc21`, the luminescence is 2.6e+06 cps.
`O=C(c1ccc(F)cc1)C1CCN(CCn2c(=O)[nH]c3ccccc3c2=O)CC1`: the luminescence was 1.7e+06 cps (active).
For `Cc1nc2ccccn2c(=O)c1CCN1CCC(C(=O)c2ccc(F)cc2)CC1`, the luminescence is 2.5e+06 cps.
Consider `Oc1cc(O)c2c(c1)O[C@H](c1ccc(O)c(O)c1)[C@@H](O)C2`, for which the luminescence is 2.8e+06 cps.
For `NCC(O)c1ccc(O)c(O)c1` (stereo unspecified), the luminescence is 2.7e+06 cps.
For `CN(C)CCC(c1ccc(Cl)cc1)c1ccccn1` (stereo unspecified), the luminescence was 2.6e+06 cps.
In the case of `COc1ccccc1N1CCN(CCCCNC(=O)c2ccc3ccccc3c2)CC1`, the luminescence was 2.7e+06 cps.
On to `CC(CCc1ccccc1)NCC(O)c1ccc(O)c(C(N)=O)c1` (stereo unspecified), for which the luminescence was 2.8e+06 cps.
In the case of `CN=C(N)NCCC[C@H](N)C(=O)O`, the luminescence is 2.2e+06 cps.
